Source: PubChem BioAssay (Tox21)
Values without a mark were called inactive. Inconclusive results are not listed. The source made the active and inactive calls. Unless noted, calls follow the shape of the dose curve; as a rule, active = well fitted curve in the direction sought with a large enough effect in the repeat runs; inconclusive = weak or mixed curves; inactive = no such curve, though single readings can be large; an effect the other way counts as inactive or inconclusive.

How the values were obtained:
[1] = qHTS assay to identify small molecule agonists of H2AX - cell viability counter screen (AID 1224847; calls by dose curve; also: nearly all actives have a fitted effect of over 30% in size; also: potency is read from the fitted curve at half-maximal effect)
Outline: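 For this counter screen, overnight-attached CHO-K1 cells received test compounds (15 concentrations, 0.76% DMSO final); 3 hr later at 37C, CellTiter-Glo reagent was added and luminescence recorded after 30 min at room temperature.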

[2] = qHTS RealTime-Glo MT Cell Viability Assay in HepG2 cells - 24 hour (AID 1224867); also: nearly all actives have a fitted effect of over 50% in size; also: potency is read from the fitted curve at half-maximal effect
Outline: (§1)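 HepG2 cells (600/well) were dispensed with RealTime-Glo reagents, incubated 5 h at 37 °C, then treated with compounds in DMSO for up to 40 h. Nonlytic NanoLuc luminescence reflecting viable cells was read at each stated time point.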

[3] = qHTS RealTime-Glo MT Cell Viability Assay in HEK293 cells - 32 hour (AID 1224868); also: nearly all actives have a fitted effect of over 50% in size; also: potency is read from the fitted curve at half-maximal effect
Outline: (§2)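 HEK293 cells seeded with NanoLuc/prosubstrate reagent, rested 5 h at 37 C, then dosed and kept at 37 C up to 40 h. Nonlytic real-time luminescence from viable cells read at 0, 8, 16, 24, 32 and 40 h.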

[4] = A CellTox Green Cytotoxicity Assay to monitor cytotoxicity in HEK293 cells - 0 hour (AID 1224869); also: % is scaled to controls: 0 for no effect and ±100 for the full control effect; nearly all actives have a fitted effect of over 50% in size
Outline: (§3)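 Fluorescence intensity, read at 0, 8, 16, 24, 32 and 40 h of compound treatment, reflected dye binding to DNA of dead HEK293 cells; compounds (23 nL, DMSO) were added 5 h after plating cells with reagent.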

[5] = qHTS RealTime-Glo MT Cell Viability Assay in HepG2 cells - 40 hour (AID 1224870); also: nearly all actives have a fitted effect of over 50% in size; also: potency is read from the fitted curve at half-maximal effect
Outline: (§4)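 HepG2 cells (600/well) mixed with RealTime-Glo MT reagent, settled 5 h at 37 C/5% CO2 before compound addition. Nonlytic NanoLuc luminescence from viable-cell prosubstrate reduction read repeatedly during 40 h treatment at 37 C.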

[6] = A CellTox Green Cytotoxicity Assay to monitor cytotoxicity in HEK293 cells - 40 hour (AID 1224871); also: nearly all actives have a fitted effect of over 45% in size; also: potency is read from the fitted curve at half-maximal effect
Outline: as §3

[7] = qHTS RealTime-Glo MT Cell Viability Assay in HEK293 cells - 16 hour (AID 1224872); also: nearly all actives have a fitted effect of over 50% in size; also: potency is read from the fitted curve at half-maximal effect
Outline: as §2

[8] = qHTS RealTime-Glo MT Cell Viability Assay in HepG2 cells - 8 hour (AID 1224873); also: nearly all actives have a fitted effect of over 55% in size; also: potency is read from the fitted curve at half-maximal effect
Outline: as §4

[9] = qHTS RealTime-Glo MT Cell Viability Assay in HEK293 cells - 40 hour (AID 1224874); settings: RealTime-Glo luminescence; max response: stronger effect = lower value; also: nearly all actives have a fitted effect of over 50% in size; also: potency is read from the fitted curve at half-maximal effect; as to max response: % is scaled to controls: 0 for no effect and ±100 for the full control effect
Outline: (§5)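 Viable HEK293 cells reduce a cell-permeant prosubstrate; the product diffuses out and is consumed by NanoLuc in the medium to give light. Compounds went in after a 5 h incubation and plates were read over the treatment course.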

[10] = A CellTox Green Cytotoxicity Assay to monitor cytotoxicity in HEK293 cells - 24 hour (AID 1224875); also: nearly all actives have a fitted effect of over 45% in size; also: potency is read from the fitted curve at half-maximal effect; as to activity change: % is scaled to controls: 0 for no effect and ±100 for the full control effect
Outline: as §3

[11] = A CellTox Green Cytotoxicity Assay to monitor cytotoxicity in HepG2 cells - 16 hour (AID 1224876); also: nearly all actives have a fitted effect of over 45% in size; also: potency is read from the fitted curve at half-maximal effect
Outline: (§6)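 Using 1536-well format, dye-containing HepG2 suspension was seeded, allowed 5 h at 37 C/5% CO2, dosed by pintool with compounds, positive and negative controls, and imaged for fluorescence across 40 h.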

[12] = qHTS RealTime-Glo MT Cell Viability Assay in HepG2 cells - 32 hour (AID 1224877); also: nearly all actives have a fitted effect of over 55% in size; also: potency is read from the fitted curve at half-maximal effect
Outline: as §1

[13] = A CellTox Green Cytotoxicity Assay to monitor cytotoxicity in HepG2 cells - 24 hour (AID 1224878); also: nearly all actives have a fitted effect of over 45% in size; also: potency is read from the fitted curve at half-maximal effect; as to Cytotoxicity: % is scaled to controls: 0 for no effect and ±100 for the full control effect
Outline: as §6

[14] = A CellTox Green Cytotoxicity Assay to monitor cytotoxicity in HepG2 cells - 40 hour (AID 1224879); also: potency is read from the fitted curve at half-maximal effect; nearly all actives have a fitted effect of over 40% in size
Outline: as §6

[15] = qHTS RealTime-Glo MT Cell Viability Assay in HEK293 cells - 0 hour (AID 1224880); also: nearly all actives have a fitted effect of over 45% in size; also: potency is read from the fitted curve at half-maximal effect
Outline: as §5

[16] = A CellTox Green Cytotoxicity Assay to monitor cytotoxicity in HEK293 cells - 32 hour (AID 1224881); also: nearly all actives have a fitted effect of over 40% in size; also: potency is read from the fitted curve at half-maximal effect
Outline: as §3

[17] = qHTS assay to identify small molecule antagonists of the estrogen related receptor (ERR) signaling pathway from Tox21 library (AID 1224848)
Outline: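 ERR reporter cell line (from NTP) seeded 2,000 cells/well, rested 6 h at 37 C/5% CO2, then pin-dosed with compounds in DMSO. After 18 h at 37 C, ONE-Glo added; luminescence read after 30 min at room temperature.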

[18] = qHTS assay to identify small molecule agonists of the estrogen related receptor (ERR) signaling pathway from Tox21 library (AID 1224849; calls by dose curve; also: % is scaled to controls: 0 for no effect and ±100 for the full control effect; nearly all actives have a fitted effect of over 15% in size); settings: ERR reporter cell line, ONE-Glo luciferase, 18 h; at 92.4 µM (top of the series) unless noted
Outline: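 Screening used an NTP-provided ERR luciferase cell line. Compounds in DMSO were added 6 h after seeding and left 18 h at 37 C before a 30 min ONE-Glo step and luminescence reading.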

[19] = qHTS assay to identify small molecule agonists of the hypoxia (HIF-1) signaling pathway (AID 1224846; active = well fitted activation curve with a large enough effect in the signal ratio in the repeat runs, not every such curve was filed as active; the % refers to the signal ratio; also: % is scaled to controls: 0 for no effect and ±100 for the full control effect)
Outline: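 A low-serum medium (0.5% dialyzed FBS) holding 2,000 HRE-bla ME-180 cells per well is preincubated for 5 hrs, dosed with compounds by pintool, and kept a further 17 hrs at 37C, 5% CO2 before CCF4-AM FRET detection of beta-lactamase.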

Compound | Potency [1] | Potency [2] | Potency [3] | Potency [4] | Potency [5] | Potency [6] | Potency [7] | Potency [8] | Potency [9] | Potency [10] | Potency [11] | Potency [12] | Potency [13] | Potency [14] | Potency [15] | Potency [16] | Potency [17] | activity change, positive = activation [18] | outcome [19] | max response [9] [%]
CN(C)S(=O)(=O)N(SC(F)(Cl)Cl)c1ccccc1 | 89.8 µM (active) | 11 µM (active) | 3.89 µM (active) | inactive | 9.77 µM (active) | 3.09 µM (active) | 4.9 µM (active) | 21.9 µM (active) | 4.36 µM (active) | 13.8 µM (active) | 12.3 µM (active) | 9.77 µM (active) | 7.76 µM (active) | 4.9 µM (active) | inactive | 4.9 µM (active) | – | – | – | –
CC[C@H]1C[C@@H]2C[C@H]3c4[nH]c5ccc(OC)cc5c4CCN(C2)[C@@H]13 | inactive | – | – | – | – | inactive | inactive | inactive | – | inactive | inactive | inactive | 54 µM (active) | 54 µM (active) | inactive | inactive | 30.1 µM (active) | -44.1% | – | –
CC1(c2ccc(Oc3ccccc3)cc2)OC(=O)N(Nc2ccccc2)C1=O (stereo not given) | 50.8 µM (active) | 49.3 µM (active) | 43.9 µM (active) | inactive | – | – | – | 49.3 µM (active) | 49.3 µM (active) | – | – | – | – | 55.3 µM (active) | inactive | – | 2.45 µM (active) | -64.5% | – | –
CCCN(CCC)c1c([N+](=O)[O-])cc(S(N)(=O)=O)cc1[N+](=O)[O-] | 89.8 µM (active) | 43.6 µM (active) | 18.5 µM (active) | inactive | 49 µM (active) | 39.7 µM (active) | 16.5 µM (active) | 24.5 µM (active) | 35.4 µM (active) | 23.3 µM (active) | 33.5 µM (active) | 43.6 µM (active) | 13.1 µM (active) | 11 µM (active) | inactive | 26.2 µM (active) | 48.6 µM (active) | -56.8% | – | –
[Hg+2].[I-].[I-] | 8 µM (active) | 9.77 µM (active) | 3.09 µM (active) | inactive | 12.3 µM (active) | 21.9 µM (active) | 3.47 µM (active) | 12.3 µM (active) | – | 24.5 µM (active) | 12.3 µM (active) | 11 µM (active) | 11 µM (active) | 6.16 µM (active) | – | 21.9 µM (active) | – | – | – | –
[CH3][Hg][Cl] | 50.4 µM (active) | 10.9 µM (active) | 4.35 µM (active) | inactive | 10.9 µM (active) | 6.9 µM (active) | 4.89 µM (active) | 15.5 µM (active) | 3.88 µM (active) | 7.74 µM (active) | 12.3 µM (active) | 10.9 µM (active) | – | 12.3 µM (active) | inactive | 7.74 µM (active) | – | – | – | –
N#CC(Cl)Cl | inactive | inactive | – | inactive | – | – | – | inactive | – | inactive | inactive | inactive | – | 1.2 µM (active) | inactive | inactive | – | -30.9% | – | –
CC(C)CC(C)Nc1ccc(Nc2ccccc2)cc1 (stereo not given) | 78.7 µM (active) | – | 21.5 µM (active) | inactive | – | 48.2 µM (active) | 19.2 µM (active) | 42.9 µM (active) | 21.5 µM (active) | – | inactive | – | inactive | – | – | 48.2 µM (active) | 47.7 µM (active) | -75.8% | – | –
CC(C)C1CCC(Cc2ccc(Cl)cc2)C1(O)Cn1cncn1 (stereo not given) | 88.9 µM (active) | 43.2 µM (active) | 12.2 µM (active) | inactive | 48.5 µM (active) | 24.3 µM (active) | 12.2 µM (active) | 24.3 µM (active) | 10.9 µM (active) | 24.3 µM (active) | 48.5 µM (active) | 48.5 µM (active) | – | 43.2 µM (active) | inactive | 34.3 µM (active) | 27 µM (active) | -68.5% | – | –
O=C1C=CC(=O)c2ccccc21 | 20.1 µM (active) | 21.9 µM (active) | 5.49 µM (active) | inactive | 24.5 µM (active) | – | 5.49 µM (active) | 17.4 µM (active) | 4.9 µM (active) | 6.92 µM (active) | 13.8 µM (active) | 24.5 µM (active) | 12.3 µM (active) | 12.3 µM (active) | 12.3 µM (active) | 6.16 µM (active) | 27.3 µM (active) | -74.8% | – | –
Clc1ccc(CO/N=C(\Cn2ccnc2)c2ccc(Cl)cc2Cl)c(Cl)c1 | 49.2 µM (active) | 23.9 µM (active) | 21.3 µM (active) | inactive | – | inactive | 21.3 µM (active) | – | 21.3 µM (active) | inactive | – | – | – | 26.8 µM (active) | inactive | inactive | 18.8 µM (active) | -54.4% [at 42.5 µM] | – | –
Oc1ccc2ccc3cccc4ccc1c2c34 | – | – | 15.5 µM (active) | inactive | – | – | 15.5 µM (active) | 43.6 µM (active) | 13.8 µM (active) | – | – | – | – | 54.9 µM (active) | – | – | – | – | inactive | –
Nc1ccccc1C(=O)Oc1ccc2ccccc2c1 | 80 µM (active) | inactive | inactive | inactive | inactive | inactive | – | – | – | inactive | inactive | inactive | – | – | inactive | inactive | – | – | – | -20.2
